In PubChem BioAssay (NCI) one finds growth inhibition data, which are given here for nine compounds.

The nature of assay [1]: NCI Yeast Anticancer Drug Screen. Data for the rad50 strain (AID 155).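 Also: 0% = growth of vehicle-only cultures of the same strain.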 Conditions: S. cerevisiae rad50 strain growth inhibition, hits give high values. The gist of the method: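 Compounds were tested on a yeast strain with an engineered DNA damage repair alteration; the reported value is growth inhibition normalised to vehicle treatment.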
Assay [2] is described as follows: NCI Yeast Anticancer Drug Screen. Data for the mec2-1 strain (AID 157). Conditions: S. cerevisiae mec2-1 strain, hits give high values. The gist of the method:
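Each compound was tested on mec2-1 yeast, a strain altered in DNA damage repair or cell cycle control. Growth inhibition is reported relative to vehicle.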

Assay [3] is described as follows: NCI Yeast Anticancer Drug Screen. Data for the sgs1 mgt1 strain (AID 161).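 Also: 0% = growth of cultures given vehicle only.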 Conditions: S. cerevisiae sgs1 mgt1 strain, hits give high values. The gist of the method: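 Test agents were incubated with a DNA-repair-mutant yeast strain. Growth was then read and compared against vehicle-treated controls.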
Assay [4] is described as follows: NCI Yeast Anticancer Drug Screen. Data for the cln2 rad14 strain (AID 165).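 Also: 0% = growth equal to vehicle treated cultures.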 Conditions: S. cerevisiae cln2 rad14 strain, hits give high values. The method, boiled down: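 Test compounds were added to cln2 rad14 yeast cultures; inhibition of growth was then determined by comparison with vehicle treatment.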
Assay [5] can be described thus: NCI Yeast Anticancer Drug Screen. Data for the bub3 strain (AID 167). Conditions: S. cerevisiae bub3 mutant strain, hits give high values. The gist of the method:
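Growth of a checkpoint-deficient yeast mutant is measured after compound exposure. Values represent inhibition relative to vehicle.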

A short description of assay [6]: NCI Yeast Anticancer Drug Screen. Data for the mlh1 rad18 strain (AID 175). Conditions: S. cerevisiae mlh1 rad18 strain growth inhibition, hits give high values. The gist of the method: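 Inhibition values reflect reduced growth of mutant yeast versus vehicle-treated controls following compound exposure; the mutations affect DNA damage repair.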
Where [7] appears, read: at 5.0 µM (retest, dose inferred, filed as 0.5).
Where [8] appears, read: at 50.0 µM (retest, dose inferred, filed as 5.0).

Each structure is given as a SMILES string. Compounds without any hit were thinned out: in the full panel of roughly 79,000, 15% have a hit. Values without a mark were called inactive. Activity calls are given as the source filed them. Rule as the data show it: active = growth inhibition above about 70%; inactive = the rest.

With `CC(=O)OC1CCC2C3CCC4C(F)C(=O)C(F)(F)CC4(C)C3CCC12C` (configuration not stated), the growth inhibition in assay [1] (setting [7]) was 2%; in assay [1] (setting [8]) it was 78% (active); in assay [1] (at 50.0 µM) it was 49%; in assay [2] (setting [7]) it was -12%; in assay [2] (setting [8]), 93% (active); in assay [2] (at 50.0 µM) it was 5.6%. Further, the growth inhibition in assay [3] (setting [7]) was -2%; in assay [3] (setting [8]), 91% (active); in assay [3] (at 50.0 µM), 63.5%; in assay [4] (setting [7]), -3%; in assay [4] (setting [8]) it was 46%; in assay [4] (at 50.0 µM) it was 63%. Besides, the growth inhibition in assay [5] (setting [7]) is -1%; in assay [5] (setting [8]), 60%; in assay [5] (at 50.0 µM) it was 8.95%; in assay [6] (setting [7]), 0%; in assay [6] (setting [8]) it was 90% (active); in assay [6] (at 50.0 µM), 12.7%.

Consider `COc1ccccc1C(Cc1ccc(N2C(N)=NC(N)=NC2(C)C)cc1)C(=O)Nc1ccc(S(=O)(=O)F)cc1` (configuration not stated), for which the growth inhibition in assay [1] (setting [7]) was 3%; in assay [1] (setting [8]) it was 15%; in assay [1] (at 50.0 µM), 90.1% (active); in assay [2] (setting [7]) it was 12%; in assay [2] (setting [8]), 2%; in assay [2] (at 50.0 µM) it was 95% (active). The growth inhibition in assay [3] (setting [7]) was 1%; in assay [3] (setting [8]) it was 22%; in assay [3] (at 50.0 µM) it was 99.2% (active); in assay [4] (setting [7]) it was -2%; in assay [4] (setting [8]) it was -5%; in assay [4] (at 50.0 µM), 55.4%. The growth inhibition in assay [5] (setting [7]) is -3%; in assay [5] (setting [8]), -4%; in assay [5] (at 50.0 µM), 98.8% (active); in assay [6] (setting [7]), 2%; in assay [6] (setting [8]) it was 18%; in assay [6] (at 50.0 µM), 99% (active).

Regarding `C=NCC#N`, the growth inhibition in assay [1] (setting [7]) was 8%; in assay [1] (setting [8]) it was 8%; in assay [1] (at 50.0 µM), -12.9%; in assay [2] (setting [7]), -1%; in assay [2] (setting [8]), 2%; in assay [2] (at 50.0 µM), -1.3%. Also, the growth inhibition in assay [3] (setting [7]) was 4%; in assay [3] (setting [8]), 8%; in assay [3] (at 50.0 µM), 25%; in assay [4] (setting [7]), 11%; in assay [4] (setting [8]) it was 6%; in assay [4] (at 50.0 µM), 67.3%. Also, the growth inhibition in assay [5] (setting [7]) was 4%; in assay [5] (setting [8]) it was -2%; in assay [5] (at 50.0 µM), 5.25%; in assay [6] (setting [7]), 3%; in assay [6] (setting [8]), 3%; in assay [6] (at 50.0 µM) it was 26.9%.

On to `S=C1NCCN1`, for which the growth inhibition was 1% in assay [1] (setting [7]); 65% in assay [1] (setting [8]); 12.2% in assay [1] (at 50.0 µM); -4% in assay [2] (setting [7]); 15% in assay [2] (setting [8]); 14.7% in assay [2] (at 50.0 µM). Moreover, the growth inhibition in assay [3] (setting [7]) is 0%; in assay [3] (setting [8]), 35%; in assay [3] (at 50.0 µM) it was -17.6%; in assay [4] (setting [7]) it was 5%; in assay [4] (setting [8]), 14%; in assay [4] (at 50.0 µM) it was 38.5%. In addition, the growth inhibition in assay [5] (setting [7]) was -1%; in assay [5] (setting [8]) it was 21%; in assay [5] (at 50.0 µM), -2.65%; in assay [6] (setting [7]) it was 2%; in assay [6] (setting [8]), 51%; in assay [6] (at 50.0 µM), 4.95%.

In the case of `C[CH2][Sn]1([CH2]C)[O]C(=O)CC(=O)[O]1`, the growth inhibition is 18% in assay [1] (setting [7]); 37% in assay [1] (setting [8]); 48.2% in assay [1] (at 50.0 µM); 10% in assay [2] (setting [7]); 35% in assay [2] (setting [8]); 70.6% (active) in assay [2] (at 50.0 µM). Further, the growth inhibition in assay [3] (setting [7]) was 14%; in assay [3] (setting [8]), 55%; in assay [3] (at 50.0 µM), 37.8%; in assay [4] (setting [7]) it was 20%; in assay [4] (setting [8]), 19%; in assay [4] (at 50.0 µM) it was 65.8%. Besides, the growth inhibition is 15% in assay [5] (setting [7]); 54% in assay [5] (setting [8]); 59.1% in assay [5] (at 50.0 µM); 16% in assay [6] (setting [7]); 24% in assay [6] (setting [8]); 16.5% in assay [6] (at 50.0 µM).

As to `CCCCCc1cc(OC(=O)CCCN(CC)CC)c2c(c1)OC(C)(C)[C@@H]1CCC(C)=C[C@@H]21`, the growth inhibition in assay [1] (setting [7]) is 79% (active); in assay [1] (setting [8]), 97% (active); in assay [1] (at 50.0 µM), 87% (active); in assay [2] (setting [7]), 30%; in assay [2] (setting [8]), 98% (active); in assay [2] (at 50.0 µM), 91% (active). For the same compound, the growth inhibition was 63% in assay [3] (setting [7]); 99% (active) in assay [3] (setting [8]); 89.7% (active) in assay [3] (at 50.0 µM); 49% in assay [4] (setting [7]); 98% (active) in assay [4] (setting [8]); 90% (active) in assay [4] (at 50.0 µM). In addition, the growth inhibition is 27% in assay [5] (setting [7]); 99% (active) in assay [5] (setting [8]); 87.8% (active) in assay [5] (at 50.0 µM); 74% (active) in assay [6] (setting [7]); 97% (active) in assay [6] (setting [8]); 91.7% (active) in assay [6] (at 50.0 µM).

As to `COC1OC(OC)[CH]([Hg][Cl])C1OC` (configuration not stated), the growth inhibition in assay [1] (setting [7]) is 99% (active); in assay [1] (setting [8]), 99% (active); in assay [1] (at 50.0 µM), 99.5% (active); in assay [2] (setting [7]), 99% (active); in assay [2] (setting [8]), 100% (active); in assay [2] (at 50.0 µM) it was 99.7% (active). Further, the growth inhibition in assay [3] (setting [7]) is 99% (active); in assay [3] (setting [8]), 99% (active); in assay [3] (at 50.0 µM), 99.4% (active); in assay [4] (setting [7]) it was 99% (active); in assay [4] (setting [8]) it was 99% (active); in assay [4] (at 50.0 µM) it was 98.5% (active). The growth inhibition is 100% (active) in assay [5] (setting [7]); 99% (active) in assay [5] (setting [8]); 99.2% (active) in assay [5] (at 50.0 µM); 99% (active) in assay [6] (setting [7]); 99% (active) in assay [6] (setting [8]); 99.4% (active) in assay [6] (at 50.0 µM).

Take `CC1c2c(n(C)c3ccccc23)C2CCC3(CO3)C1N2Cc1ccccc1` (configuration not stated): the growth inhibition in assay [1] (setting [7]) is 25%; in assay [1] (setting [8]) it was 97% (active); in assay [1] (at 50.0 µM), 90.5% (active); in assay [2] (setting [7]) it was 22%; in assay [2] (setting [8]) it was 99% (active); in assay [2] (at 50.0 µM), 92% (active). For the same compound, the growth inhibition was 42% in assay [3] (setting [7]); 99% (active) in assay [3] (setting [8]); 93.3% (active) in assay [3] (at 50.0 µM); 24% in assay [4] (setting [7]); 98% (active) in assay [4] (setting [8]); 90% (active) in assay [4] (at 50.0 µM). The growth inhibition in assay [5] (setting [7]) is 26%; in assay [5] (setting [8]) it was 99% (active); in assay [5] (at 50.0 µM) it was 92.5% (active); in assay [6] (setting [7]), 35%; in assay [6] (setting [8]), 98% (active); in assay [6] (at 50.0 µM), 92.2% (active).

With `CC(=O)OCC12CCC(C)=CC1OC1C(O)C(OC(C)=O)C2(C)C12CO2` (configuration not stated), the growth inhibition in assay [1] (setting [7]) is 99% (active); in assay [1] (setting [8]) it was 99% (active); in assay [1] (at 50.0 µM), 92.7% (active); in assay [2] (setting [7]), 98% (active); in assay [2] (setting [8]), 100% (active); in assay [2] (at 50.0 µM), 94.5% (active). Also, the growth inhibition was 98% (active) in assay [3] (setting [7]); 99% (active) in assay [3] (setting [8]); 93.7% (active) in assay [3] (at 50.0 µM); 99% (active) in assay [4] (setting [7]); 99% (active) in assay [4] (setting [8]); 92.8% (active) in assay [4] (at 50.0 µM). Besides, the growth inhibition was 97% (active) in assay [5] (setting [7]); 99% (active) in assay [5] (setting [8]); 92.8% (active) in assay [5] (at 50.0 µM); 99% (active) in assay [6] (setting [7]); 99% (active) in assay [6] (setting [8]); 92.5% (active) in assay [6] (at 50.0 µM).
